NADH coupling = inhibition of NAD/NADH coupling enzymes, library profiling | coupled PK/LDH NADH assays, four targets | IC50, µM (series often up to 10 µM), for inactives: at the top dose inhibition | 0.02% of 65,000 active | AID 774;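 active = single-dose screening hits from any of four coupled enzyme assays that gave an IC50 when retested across doses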;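 note: the DPM-DC format reads NADH fluorescence rather than 340 nm absorbance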
Autofluor 339 = intrinsic fluorescence of library compounds, ex339/em460 – biochemical, MLSMR library, data from DPM-DC assay, artefact control, profiling panel. compound autofluorescence, ex339/em460 nm, NADH buffer; hits give high values; 1 = no-compound wells, NADH background. fluorescence fold increase at 10 µM. 5.5% of 65,000 active. AID 709;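 active = at 10 µM, mean starting fluorescence two-fold or more over control wells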;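 note: signal is the first read of a kinetic run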
Spn PMK inh = inhibitors of Streptococcus pneumoniae phosphomevalonate kinase; purified PMK, PK/LDH-coupled NADH absorbance 340 nm; AID 539; 0.49% of 65,000 active; inhibition, % at 10 µM;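 active = top-ranked compounds by inhibition in the single 10 µM screen, taking a fixed number of the strongest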;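 note: 0% = full reaction with DMSO carrier and 100% = background rate without enzyme reaction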
MK inhibit = inhibitors of Streptococcus pneumoniae mevalonate kinase; purified MK, PK/LDH-coupled NADH absorbance 340 nm; inhibition, % at 10 µM; 0.48% of 65,000 active; AID 555;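 active = ranked among the strongest by inhibition in the single 10 µM screen, a fixed top-ranked set picked for dose follow-up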
Spn DPM-DC inh = inhibitors of Streptococcus pneumoniae diphosphomevalonate decarboxylase | AID 556 | purified DPM-DC, PK/LDH coupled NADH fluorescence | 0.49% of 65,000 active | calls only at 10 µM;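 active = the 320 compounds with the highest percent inhibition in the single-dose primary screen, excluding strongly autofluorescent ones, cut at about 32% in these data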;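 note: kinetic rate of NADH fluorescence loss reporting ADP formed by the decarboxylase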
Abs 340nm = absorbance at 340 nm. compound absorbance at 340 nm, fold over control. fold change at 10 µM. AID 708. 65,000 tested, under 10 active;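 active = at 10 µM dose, initial 340 nm absorbance at least 2 fold that of control wells; inactive = change under 2 fold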;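 note: initial absorbance extrapolated from kinetic A340 decline of NADH oxidation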
Numbers without * were called inactive; i = inactive; . = not tested or not shown; + = active, no number. Compounds with a hit are over-represented: about 6.8% of the library has one in this group of screens.

SMILES | NADH coupling | Autofluor 339 | Spn PMK inh | MK inhibit | Spn DPM-DC inh | Abs 340nm
N#Cc1nc(-c2ccc(OCc3ccccc3)cc2)oc1N1CCOCC1 | 11% | 1.9 | 15 | 17 | i | 1
O=C(c1cc2nc(-c3ccccc3)cc(C(F)(F)F)n2n1)N1CCOCC1 | 2% | 1.3 | 3 | 3 | i | 1.1
C(=N\C(/N=C/c1ccco1)c1ccco1)/c1ccco1 | 3% | 2* | 0 | 0 | i | 1
Cc1ccc2cc3c(NC(=O)C(C)C)nn(C)c3nc2c1 | 8% | 1.9 | 4 | 10 | i | 1.1
CCOC(=O)c1sc(NC(=O)c2ccc(Cl)s2)cc1C | 4% | 2.1* | 1 | 6 | . | 1.1
Cc1ccc(C)c(-n2nnnc2SCC(=O)NCCC2=CCCCC2)c1 | 4% | 1 | 7 | 3 | i | 1
COc1ccc(CC(=O)Nc2ccc(-c3nc4cc(C)ccc4o3)c(O)c2)cc1OC | 2% | 2.2* | 4 | 0 | . | 1.2
Cc1c2cccn2cc[n+]1C | 3% | 3.8* | 0 | 6 | . | 0.99
COc1cccc2[nH]c3c(N4CCC(C)CC4)ncnc3c12 | 3% | 3.7* | 6 | 0 | . | 1.1
CCN(CC)CCCN1C(=O)C(O)=C(C(=O)c2ccc(C)o2)C1c1ccc(C)o1 (configuration not stated) | 1% | 1.1 | 0 | 4 | i | 1
Cc1cccc(C(=O)Nc2cc(=O)n(C)c(=O)n2C)c1 | 17% | 0.55 | 10 | 2 | + | 1
CC(=O)Nc1ccc(S(=O)(=O)N2CCN(c3nc(NC4CCCC4)c4ccccc4n3)CC2)cc1 | 6% | 2.2* | 9 | 2 | . | 1.1
O=C(COc1ccc(Cl)cc1Cl)Nc1ccc2nc3n(c(=O)c2c1)CCCC3 | 3% | 1.2 | 7 | 1 | i | 1
CCOC(=O)c1cc2ccc(OC(=O)c3ccco3)cc2oc1=O | 7% | 3.7* | 5 | 9 | . | 1.2
O=C1CC(c2ccccc2)CC(O)=C1C=NCC1CCCO1 (configuration not stated) | 21% | 1.1 | 38* | 25 | i | 1
COCc1cc(=O)n2[nH]c(-c3ccccc3)cc2n1 | 3% | 2.1* | 2 | 3 | . | 1.1
Cc1cccc(Nc2ccccc2C(=O)O)c1C | 3% | 0.96 | 4 | 4 | i | 1
Cc1cn(S(=O)(=O)c2ccc(Br)c3ccccc23)cn1 | 1% | 1 | 2 | 0 | i | 1
Oc1ccccc1-c1nnc(-c2ccc(C(F)(F)F)cc2)o1 | 17% | 2.5* | 22 | 0 | i | 1
COc1ccc2cc3cc(C(=O)NCCN4CCc5ccccc5C4)oc3nc2c1 | 6% | 5.1* | 8 | 3 | . | 1.1
O=C(CCNc1ccc(F)cc1)c1ccco1 | 8% | 1.1 | 5 | 8 | i | 1
N#CC1=C2C=CC=CN2CC1=O | 8% | 2.3* | 9 | 6 | . | 1
O=C(O)c1ccccc1NCN1C(=O)C2CC=C(Cl)CC2C1=O (configuration not stated) | 9% | 2.6* | 12 | 0 | i | 1
CCCCCCc1ccc(OCC(=O)O)cc1OCC(=O)O | 1% | 1.1 | 0 | 3 | i | 1
CCOC(=O)N1CCC(N2C(=O)c3ccccc3C2Nc2cc(C(=O)OC)cc(C(=O)OC)c2)CC1 (configuration not stated) | 0% | 2.1* | 0 | 0 | . | 1.1
SMILES | NADH coupling | Autofluor 339 | Spn PMK inh | MK inhibit | Spn DPM-DC inh | Abs 340nm
COc1ccc(N2CCN(C(CNS(=O)(=O)c3cc(F)ccc3F)c3cccnc3)CC2)cc1 (configuration not stated) | 8% | 1.1 | 22 | 0 | i | 1
CC1=C(C(=O)OCC(C)C)C(c2cc3c(cc2Br)OCO3)NC(=O)N1C (configuration not stated) | 3% | 1 | 12 | 9 | i | 0.99
COc1ccc(OC)c(C2C3=C(CCCC3=O)Nc3nc4ccccc4n32)c1 (configuration not stated) | 7% | 1.7 | 8 | 9 | i | 1.1
COc1ccccc1CC(=O)Nc1ccc(-c2nnc(-c3ccco3)o2)cc1 | 5% | 2.3* | 1 | 9 | . | 1.1
COc1ccc(C2CC(C(F)(F)F)n3nc(C(=O)NCc4cn(C)nc4C)c(Cl)c3N2)cc1 (configuration not stated) | 11% | 1.2 | 9 | 16 | i | 1
CCCCc1c(C)c2ccc(OC)c(/C(C)=N\O)c2oc1=O | 12% | 2.5* | 9 | . | i | 1.1
Fc1cccc(-n2c(-c3ccco3)nc3nc4ccccc4nc32)c1 | 5% | 3.6* | 7 | 3 | . | 1.1
O=S(=O)(Nc1ncnc2c1oc1ccccc12)c1ccc(Cl)s1 | 5% | 1.1 | 15 | 0 | i | 1.1
COc1ccc(CN(CCN2CCOCC2)C(=O)c2c(F)cccc2F)cc1OC | 5% | 1.1 | 14 | 0 | i | 0.99
CCC(=O)Nc1cc2nn(-c3ccc(OC)cc3)nc2cc1C | 11% | 3.8* | 21 | 0 | . | 1
CCc1nc(N2CCOCC2)c(C#N)c2c1COC(C)(C)C2 | 13% | 3.7* | 14 | 12 | . | 1
COc1ccc(CCNc2oc(-c3ccco3)nc2C#N)cc1 | 6% | 2.4* | 13 | 8 | i | 1
COc1ccc(CCNC(=O)CC2Nc3ccccc3NC2=O)cc1OC (configuration not stated) | 11% | 1.4 | 15 | 4 | i | 1
N#Cc1nc(-c2cccs2)oc1NCc1ccc2c(c1)OCO2 | 4% | 2.4* | 0 | 7 | . | 1.1
O=C1Nc2ccc(NS(=O)(=O)c3cccs3)c3cccc1c23 | 3% | 1.1 | 8 | 2 | i | 1
O=C1NC2=C(C(=O)c3ccccc32)C(c2ccccc2)N1 (configuration not stated) | 5% | 1.1 | 9 | 7 | i | 0.98
COC(=O)c1cc(-c2cccc(OC)c2)on1 | 4% | 1.1 | 10 | 3 | i | 0.96
Nc1c(C(=O)NCc2ccco2)sc2nc(N3CCOCC3)c3c(c12)CCCC3 | 2% | 2.4* | 4 | 0 | . | 1.1
Cc1cc(Nc2ccc(F)c(Cl)c2)n2nc(C)nc2n1 | 7% | 1.1 | 8 | 12 | i | 1.1
CCN1CCN(c2cc(C)c3cc(NC(=O)c4cnccn4)ccc3n2)CC1 | 2% | 1 | 4 | 2 | i | 1.2
O=C(CN1CCCN(S(=O)(=O)c2ccc(Br)cc2)CC1)Nc1ccc2c(c1)OCO2 | 4% | 1 | 10 | 5 | i | 0.96
COC(=O)C1=C(C)NC(C)=C(C(=O)OC)C1c1ccccc1[N+](=O)[O-] | 4% | 0.57 | 7 | 4 | i | 0.98
Cc1cccc(NC(=O)CCCCCN2C(=O)c3ccccc3C2=O)n1 | 2% | 1.1 | 11 | 3 | i | 1
COc1ccc(CN2C(=O)c3cccnc3C2Nc2cc(Cl)ccc2OC)cc1 (configuration not stated) | 17% | 1 | 14 | 83* | i | 1
